# Assay outcomes from PubChem BioAssay.
# A selection: hits, their analogues and other compounds. The true share with any hit is near 2.2%.
# Giardia kill: kills Giardia lamblia; activity change, % at 7.66 µM, hits read low; actives 0.15% (n = 340,000); AID 540267; Giardia lamblia trophozoite viability; in the data active means activity change below about -80%; inconclusive means between about -30% and that limit;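 further: parasites exposed to compound for two days anaerobically before the ATP read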
#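 Trophozoites 100 cells/well + cpd; 48 hrs, 37 deg C, anaerobic. ATPLite 1-Step added, 15-30 min RT, luminescence read (ATP-based viability).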
# BRCA1 expr up: increases BRCA1 expression | Potency, µM (top dose mostly 46.1 µM), actives largely listed as activators | actives 1.1% (n = 380,000) | MCF7-BRCA1-FFLuc reporter, luminescence, 48 h; response scale: scaled: vehicle 0%, 10 µM genistein 100%; further: nearly all actives have a fitted effect of over 80% in size
#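 48 h compound treatment of MCF7-BRCA1-FFLuc cells (phenol-red free MEM, 37 °C), then 15 min with luciferase substrate and luminescence imaging.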
# IL-2 act: activates IL-2 in a cell-based reporter assay; IL-2 activation reporter assay, cell-based qHTS; stimulated with anti-CD3/CD4/CD28 beads; in transgenic mouse T cells; activation, % (series mostly up to about 46 µM); actives 0.065% (n = 360,000); AID 652025; in the data active means activation above about 50%; inconclusive means mostly about 30% to 49%
#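 Readout: EGFP and DsRed signals by fluorescent plate cytometry. Unstimulated transgenic mouse T cells received compound 60 min before antibody-bead stimulation, then incubated 18 h at 37 degrees C.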
# IDH1 R132H inh: human IDH1 R132H inhibition. O75874. actives 0.093% (n = 390,000). Potency, µM (doses to about 76.6 µM), hits mostly inhibitors. AID 602179. IDH1-R132H enzyme, NADPH consumption, diaphorase/resazurin fluorescence; further: nearly all actives have a fitted effect of over 65% in size
# Target sequence (O75874 whole entry R132H, stated change not applied): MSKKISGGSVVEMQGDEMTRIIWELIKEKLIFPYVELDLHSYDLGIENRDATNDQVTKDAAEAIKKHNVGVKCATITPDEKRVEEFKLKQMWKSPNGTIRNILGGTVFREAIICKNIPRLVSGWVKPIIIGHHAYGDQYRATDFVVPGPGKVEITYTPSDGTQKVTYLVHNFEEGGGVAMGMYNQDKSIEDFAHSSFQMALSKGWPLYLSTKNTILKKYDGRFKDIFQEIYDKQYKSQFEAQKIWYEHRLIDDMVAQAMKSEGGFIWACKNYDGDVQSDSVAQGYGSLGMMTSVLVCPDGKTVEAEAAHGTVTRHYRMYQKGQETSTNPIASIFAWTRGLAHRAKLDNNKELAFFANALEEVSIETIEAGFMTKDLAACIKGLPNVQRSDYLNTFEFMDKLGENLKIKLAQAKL
#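 IDH1-R132H (0.5 ug/mL dispensed) in pH 7.5 Tris buffer was preincubated 30 min with compound, then given a substrate mix of 0.016 mM NADPH and 2 mM alpha-KG for 80 min at room temperature; remaining NADPH was read by diaphorase/resazurin fluorescence.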
# rTrxR1 inhibitor: inhibitors of rat thioredoxin reductase 1. O89049. recombinant rTrxR1, NADPH fluorescence consumption, selenite substrate. Potency, µM (doses to about 114 µM), actives largely listed as inhibitors. actives 1% (n = 390,000). AID 588453; further: nearly all actives have a fitted effect of over 65% in size
#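 Rat TrxR1 (90 nM in the dispensed reagent) was pre-reduced with 400 uM NADPH for 5 min at room temperature, then incubated with compound for 15 min. After 400 uM selenite was added, NADPH fluorescence (Ex 340/Em 450 nm) was followed for 8 min.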
# TrxR1 substrate: substrates of rat thioredoxin reductase 1; purified TrxR1 substrate turnover, NADPH consumption readout; O89049; Potency, µM (top dose mostly 114 µM); AID 588456; actives 0.01% (n = 390,000); further: nearly all actives have a fitted effect of over 50% in size
#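 Rat TrxR1, dispensed at 90 nM, was prereduced with 400 uM NADPH (final) for 5 min at ~22 deg C, then incubated with compound 15 min before 400 uM selenite. A first-read NADPH fluorescence drop versus no-compound background flagged substrates.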
# A number is an active result; 0 = inactive; ? = inconclusive; - = not tested or not shown; [ ] = another dose, or the depositor's remark. Unless noted, the call rests on the fitted dose curve; in most records, active means well fitted curve in the direction sought with a large enough effect; inconclusive means small, poorly fitted or top-dose-only effect, or another doubt; inactive means no such curve, though single readings can be large; an effect the other way counts as inactive or inconclusive.
SMILES,Giardia kill,BRCA1 expr up,IL-2 act,IDH1 R132H inh,rTrxR1 inhibitor,TrxR1 substrate
COc1cc(OC)c(Nc2nc3ccc(C)cc3n3nnnc23)cc1Cl,-,-,-,0,0,0
O=C1CCCC[C@@H](O)[C@H](O)C[C@H](c2ccccc2)O1,-,0,0,-,-,-
CC(C)(C)C(=O)Nc1nnc(SCc2ccc(F)cc2)s1,0,0[1.84 µM],0,0,0,0
CC(C)(C)c1ccc(NC(=O)CC2(C(F)(F)F)OCCO2)cc1,0,3.5µM,0,0,0,0
CCOc1ccc(Sc2cc(C(=O)NC(C)CC)c3ccccc3n2)cc1 (stereo not given),-,0,-,0,0,0
O=C(CSc1nc2ccccc2n1Cc1cccc(C(F)(F)F)c1)NCc1ccccc1,-,0,-,0,0,0
COc1ccc(Cn2c3ccc(OC)cc3c3nc4ccccc4nc32)cc1,0,0,267,0,0,0
O=C(/C=C/c1cccs1)c1ccc(NC(=O)c2cccc(Br)c2)cc1,0,11µM,0,0,0,0
COc1cccc(/C=N/n2c(N)nc3ccccc32)c1OC,0,10µM,0,0,0,0
O=C(Cn1ncc(Cl)c(Cl)c1=O)c1ccc(Cl)cc1,0,0,0,0,0,0
CN=c1scc(-c2cccs2)n1/N=C/c1ccc(O)c(O)c1O,-92.5,0,0,0,0,0
CCC1S/C(=N/C(=O)NC2CCCCC2)NC1=O (stereo not given),0,0,0,0,0,0
Cc1cn(C2CC3OCC(NC(=O)C(Cc4ccccc4)NC(=O)OC(C)(C)C)C3O2)c(=O)[nH]c1=O (stereo not given),0,-,-,-,0,0
CCCCCCC(=O)N(O)C1CC(=O)N(c2ccc(F)cc2)C1=O (stereo not given),0,0,0,0,3.55µM,0
Cc1ccc(S(=O)(=O)c2ncccc2[N+](=O)[O-])cc1,?,0,0,0,2µM,0
CC(=O)c1ccc(-n2c(CCC(=O)O)ccc2-c2cccs2)cc1,0,0,0,0,31.6µM,0
COc1ccc(C(CC(=O)Nc2ccc(C(C)=O)cc2)N2Cc3ccccc3C2=O)cc1 (stereo not given),-,-,-,-,0,0
Cc1ccc(C)c(NC(=O)C(NS(=O)(=O)c2ccc3c(c2)CCC(=O)N3)c2ccccc2)c1 (stereo not given),-,-,-,0,0,0
Cc1ccc(NC(=O)c2cc3c(=O)n(Cc4ccco4)ccc3nc2C)cc1C,-,-,-,0,0,0
Cc1ccc(OCc2nc(-c3ccc(C(=O)N4CCN(c5ccc(Cl)cc5)CC4)cc3)oc2C)cc1,-,-,-,0,0,0
Cc1sc2ccccc2[n+]1CCc1ccccc1,-,-,-,-,0,0
COc1cc(/C=C(\C#N)c2nc3ccc(C)cc3[nH]2)c([N+](=O)[O-])cc1OC,0,0,0,0,0,0
CCOc1ccc2nc(N3CCN(C(=O)c4ccco4)CC3)sc2c1,-,-,-,0,0,0
S=C(Nc1ccc(Cl)cc1)Nc1ccc2c(c1)OCCO2,0,7.08µM,0,0,0,0
COc1ccccc1C1=NC(c2ccc(F)cc2)N=C1C (stereo not given),?,13µM,0,0,0,0
SMILES,Giardia kill,BRCA1 expr up,IL-2 act,IDH1 R132H inh,rTrxR1 inhibitor,TrxR1 substrate
CC(=O)SC(C[N+](=O)[O-])c1cn(C(C)=O)c2ccccc12 (stereo not given),0,0,0,0,18µM,0
Cc1cc2c(s1)c1cnn(CC(=O)N3CCOCC3)c(=O)c1n2C,0,0,-,-,0,0
O=c1c2sccc2nc(SCc2cc(=O)n3cc(Br)ccc3n2)n1Cc1ccccn1,0,6.31µM,0,0,0,0
O=C1CCC(=O)N1OCCCOc1ccc2c(c1)CCC2,0,0,0,0,0,0
N#C/C(=C\c1ccc(-c2ccccc2)cc1)c1nc(-c2ccco2)cs1,0,0,79,0,0,0
Cc1ccc(/C=C2/NC(=O)N(c3ccccc3)C2=O)o1,0,7.9µM,0,0,50µM,0
COc1cccc(C=NN2CCCCCC2)c1OC,0,11.2µM,0,0,0,0
CCCCn1cnc2cc(NCc3ccccc3Cl)ccc21,-,0,-,?,0,0
COc1ccc(-c2cc(-c3cc(F)ccc3O)[nH]n2)cc1OC,0,10µM,0,0,0,0
